High-throughput results: PubChem, National Center for Advancing Translational Sciences (NCATS)
DT40 TDP1 CPT = DT40-hTDP1 cell growth loss with CPT | Potency, µM (titrated, usually from 46.2 µM), for inactives: top-dose activity change, negative = growth inhibition, usual class: inhibitors | AID 686979 | chicken DT40 Tdp1-/-;hTDP1 cells + 20 nM CPT, ATP luminescence, 48 h | 420,000 tested, 12% active; also: nearly all actives have a fitted effect of over 55% in size
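Chicken DT40 Tdp1-/- cells complemented with human TDP1, 400 cells/well, exposed to compounds plus 20 nM camptothecin for at least 48 h at 37 C; viability read as ATP content by CellTiter-Glo luminescence.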
TDP1 block = blocks human tyrosyl-DNA phosphodiesterase 1. Potency, µM (doses to about 130 µM), without a hit: at the top dose activity change, negative = inhibition, most hits filed as inhibitors. AID 485290. Q9NUW8. 350,000 tested, 0.28% active. recombinant TDP1, AlphaScreen DNA substrate cleavage; also: nearly all actives have a fitted effect of over 40% in size
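Here, a 5' biotin and 3' phosphotyrosine-FITC DNA oligonucleotide reports Tdp1 activity: intact substrate bridges AlphaScreen beads, while cleavage leaves a 3' phosphate and drops signal. All incubations at room temperature.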
VDR inh = blocks the human vitamin D receptor; 400,000 tested, 0.93% active; Potency, µM, for the others: max response, negative = inhibition, actives largely listed as inhibitors; P11473; VDR-SRC2-3 peptide fluorescence polarization, 2 h
Target sequence (P11473 whole entry, looked up): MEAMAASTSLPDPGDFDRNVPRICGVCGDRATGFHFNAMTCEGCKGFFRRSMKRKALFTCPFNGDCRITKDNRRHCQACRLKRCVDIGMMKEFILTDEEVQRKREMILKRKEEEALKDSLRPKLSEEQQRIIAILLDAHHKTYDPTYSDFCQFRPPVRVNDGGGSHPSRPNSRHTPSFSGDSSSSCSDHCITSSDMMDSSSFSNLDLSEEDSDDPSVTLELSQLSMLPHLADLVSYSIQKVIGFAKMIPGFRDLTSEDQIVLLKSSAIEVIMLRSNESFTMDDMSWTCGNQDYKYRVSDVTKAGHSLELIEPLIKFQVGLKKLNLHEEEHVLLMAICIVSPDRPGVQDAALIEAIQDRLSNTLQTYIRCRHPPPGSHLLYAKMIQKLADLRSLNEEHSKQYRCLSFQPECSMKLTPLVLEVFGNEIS
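Two reagent solutions held at 4 deg C in the dark were dispensed, compounds pinned at 23 nl, and the mixture incubated 2 h at room temperature. Read-out: fluorescence polarization of VDR–SRC2-3 peptide binding.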
PLK1 PBD block = inhibitors of human PLK1 polo-box domain binding; Potency, µM, for the others: max response, negative = inhibition, hits mostly inhibitors; AID 720504; Plk1 PBD binding of FITC phosphopeptide, fluorescence polarization; P53350; 360,000 tested, 2.8% active; also: series mostly up to about 57 µM; nearly all actives have a fitted effect of over 65% in size
KAT2A inh = inhibitors of human GCN5L2 histone acetyltransferase; Q92830; GCN5L2 HAT assay, ThioGlo1 CoA-SH fluorescence; Potency, µM (titrated, usually from 58.9 µM), for inactives: at the top dose activity change, negative = inhibition, hits mostly inhibitors; 390,000 tested, 0.21% active; AID 504327
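Titration-based screen in which CoA formation is detected via maleimide probe ThioGlo1 (50uM) turning fluorescent on thiol reaction; substrates H3(1-25) 75uM and acetyl-CoA 70uM, GCN5L2 20nM, 20 min incubation at room temperature.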
DT40 TDP1 no CPT = qHTS for Inhibitors of human tyrosyl-DNA phosphodiesterase 1 (TDP1): qHTS in cells in absence of CPT. DT40 Tdp1-/- hTDP1 cells, no CPT, ATP luminescence, 48 h. 420,000 tested, 15% active. Potency, µM (highest dose often 46.2 µM), for inactives: at the highest dose activity change, negative = growth inhibition, most hits filed as inhibitors. AID 686978, 2013; also: nearly all actives have a fitted effect of over 55% in size
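Chicken DT40 Tdp1-/- cells stably complemented with human TDP1 were seeded at 400 cells/well with DMSO in place of 20 nM camptothecin. After compound pinning, cells grew at least 48 hr at 37 °C; viability read by CellTiter-Glo luminescence.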
The depositor's hits bear a star; [ ] = remark or other dose. Rows were chosen to be rich in hits. Some 18% of all compounds tested hit in one or more screens of this group. Calls follow the shape of the dose curve; as a rule, active = well fitted curve in the direction sought with a large enough effect; inconclusive = small, poorly fitted or top-dose-only effect, or another doubt; inactive = no such curve, though single readings can be large; an effect the other way counts as inactive or inconclusive. % is scaled to controls: 0 for no effect and ±100 for the full control effect; potency is read from the fitted curve at half-maximal effect.

CC(=O)c1ccccc1NS(=O)(=O)c1cc2c(cc1C)NC(=O)CO2 was read as DT40 TDP1 CPT -5.7%, TDP1 block 2.7%, VDR inh 6.7%, KAT2A inh -14.7% and DT40 TDP1 no CPT 0.9%.
Screening COc1ccc(-c2nnc(SCC(=O)O)n2Cc2ccccc2)cc1 returned DT40 TDP1 CPT 2.3%, VDR inh -4.8%, PLK1 PBD block 2.7%, KAT2A inh -2.9% and DT40 TDP1 no CPT 2.4%.
For CCN(C(=O)COC(=O)CCCOc1ccc(Cl)cc1C)c1c(N)n(Cc2ccccc2)c(=O)[nH]c1=O the results were DT40 TDP1 CPT 14.6µM*, VDR inh -15.0%, PLK1 PBD block -7.8% and DT40 TDP1 no CPT 16.4µM*.
For CSCC[C@H]1COC[C@@H](Cc2ccccc2)N1c1ccccc1 the results were DT40 TDP1 CPT -29.1%, PLK1 PBD block -1.9% and DT40 TDP1 no CPT -27.0%.
CCN1C(=O)c2cccc3cccc1c23 was read as DT40 TDP1 CPT 29.1µM*, TDP1 block 4.8%, VDR inh -10.4%, PLK1 PBD block 21.2µM*, KAT2A inh -13.3% and DT40 TDP1 no CPT inconclusive.
c1ccc(CNc2cc(-c3cccnc3)ncn2)cc1 was read as DT40 TDP1 CPT -5.8%, VDR inh 3.7%, KAT2A inh -3.2% and DT40 TDP1 no CPT -14.5%.
Screening COc1ccccc1C(=O)NCCOc1ccc(C(C)(C)C)cc1 returned DT40 TDP1 CPT inconclusive, TDP1 block -4.1%, VDR inh -7.8%, PLK1 PBD block 4.0%, KAT2A inh -23.6% and DT40 TDP1 no CPT 20.6µM*.
For O=C1[C@H](Oc2ccccc2)[C@@H](c2ccccc2)N1c1ccncc1 the results were DT40 TDP1 CPT inconclusive, VDR inh inconclusive, PLK1 PBD block -9.7%, KAT2A inh -4.5% and DT40 TDP1 no CPT 23.1µM*.
`Cc1cccc(NC(=O)CCS(=O)(=O)c2ccc3c(c2)n(C)c(=O)c(=O)n3C)c1C` gave DT40 TDP1 CPT 1.1%, TDP1 block 7.6%, VDR inh 0.3%, KAT2A inh -5.2% and DT40 TDP1 no CPT 2.2%.
For O=S(=O)(NCC1CCCO1)c1ccc(-c2ccc(Cl)cc2)cc1 (stereo not given) the results were DT40 TDP1 CPT 11.6µM*, TDP1 block 2.7%, VDR inh -1.5%, PLK1 PBD block -2.9%, KAT2A inh -0.7% and DT40 TDP1 no CPT 13µM*.
`COc1ccccc1N1CCN(C(=O)c2cc(-c3ccc4c(c3)OCO4)on2)CC1` gave DT40 TDP1 CPT -18.9%, TDP1 block -4.7%, VDR inh 2.2%, PLK1 PBD block -6.9%, KAT2A inh -1.9% and DT40 TDP1 no CPT inconclusive.
COc1ccccc1OC(=O)c1cc2ccccc2oc1=O was read as DT40 TDP1 CPT 42.1%, VDR inh 3.9%, PLK1 PBD block -7.6%, KAT2A inh -0.6% and DT40 TDP1 no CPT -15.0%.
For Cn1c(=O)[nH]c2cc(-c3noc(-c4ccc(F)cc4)n3)ccc21 the results were DT40 TDP1 CPT 4.7%, TDP1 block 1.1%, VDR inh 6.5%, KAT2A inh 0.9% and DT40 TDP1 no CPT 4.6%.
Screening CC(=O)N[C@@H](C)C(=O)NCC1Cc2cccc(-c3ccccc3C(F)(F)F)c2O1 (stereo not given in full) returned DT40 TDP1 CPT 9.0% and DT40 TDP1 no CPT -21.6%.
Cc1c(N2CCCC2)cc2c(c1NC(=O)c1ccccc1Cl)C(C)(C)CC2(C)C was read as DT40 TDP1 CPT inconclusive, TDP1 block 10.1%, VDR inh -4.1%, PLK1 PBD block -9.5%, KAT2A inh -19.7% and DT40 TDP1 no CPT 14.6µM*.
`Cc1cccc(Nc2nc(N3CCCCC3)nc(N3CCCCC3)n2)c1` gave DT40 TDP1 CPT -17.8%, TDP1 block -10.6%[56.1 µM], VDR inh -5.7%, PLK1 PBD block -5.2%, KAT2A inh -3.1% and DT40 TDP1 no CPT -15.1%.
`Cc1cc(C(=O)O)cc(S(=O)(=O)Nc2ccccc2C(=O)NC2CC2)c1C` gave DT40 TDP1 CPT 15.4%, TDP1 block -1.0%, VDR inh -24.4%, PLK1 PBD block -10.5%, KAT2A inh -10.1% and DT40 TDP1 no CPT 1.8%.
COc1cc(CNc2nccn3ccnc23)cc(OC)c1 was read as DT40 TDP1 CPT inconclusive, PLK1 PBD block 0.7% and DT40 TDP1 no CPT inconclusive.
Screening Cc1ccccc1CN1CCCOCCS1(=O)=O returned DT40 TDP1 CPT -2.3%, VDR inh -7.7%, PLK1 PBD block -8.7%, KAT2A inh 1.2% and DT40 TDP1 no CPT inconclusive.
O=C(N/N=C/c1ccc(OCc2ccccc2)cc1)c1ccncc1 was read as DT40 TDP1 CPT -25.6%, TDP1 block -0.6%, VDR inh -1.0%, PLK1 PBD block -8.8%, KAT2A inh -6.0% and DT40 TDP1 no CPT -25.6%.
Screening CCc1ccc(S(=O)(=O)c2nnn3c2nc(N2CCC(C)CC2)c2cc(Cl)ccc23)cc1 returned DT40 TDP1 CPT 18.4µM*, TDP1 block -1.0%, VDR inh -1.1%, KAT2A inh -10.7% and DT40 TDP1 no CPT 10.3µM*.
`COCC(C)n1c(SCc2cc(=O)n3cc(C)ccc3n2)nc2ccccc2c1=O` (stereo not given) gave DT40 TDP1 CPT inconclusive, TDP1 block 4.7%, VDR inh 5.3%, PLK1 PBD block -6.7%, KAT2A inh -6.4% and DT40 TDP1 no CPT 10.3µM*.
Cc1ccccc1/C=C1\CCCc2ccccc2C1=O was read as DT40 TDP1 CPT -21.1%, TDP1 block 2.2%, VDR inh 24.1%, PLK1 PBD block -4.6%, KAT2A inh -4.6% and DT40 TDP1 no CPT -26.4%.
For NC(=O)N/N=C/c1ccc(-c2cccc(C(F)(F)F)c2)o1 the results were DT40 TDP1 CPT -2.6%, TDP1 block 4.8%, VDR inh -10.0%, PLK1 PBD block -9.4%, KAT2A inh -9.6% and DT40 TDP1 no CPT -2.0%.
Cn1c(C(=O)NCCCN2CCN(c3ccc(F)cc3)CC2)cc2c(=O)n(C)c3ccccc3c21 was read as DT40 TDP1 CPT inconclusive, VDR inh -4.8%, PLK1 PBD block -2.1% and DT40 TDP1 no CPT inconclusive.
Screening CC(C)c1ccc(/C=C/C2=NNC(=O)CC2)cc1 returned DT40 TDP1 CPT 18.4µM*, TDP1 block 0.5%, VDR inh inconclusive, PLK1 PBD block 9.47µM*, KAT2A inh -16.3% and DT40 TDP1 no CPT 11.6µM*.
Screening CCOc1ccc(C(=O)N(Cc2ccc(C(C)C)cc2)Cc2ccco2)cc1 returned DT40 TDP1 CPT inconclusive, TDP1 block -2.3%, VDR inh -3.1%, KAT2A inh -11.2% and DT40 TDP1 no CPT 20.6µM*.
